N-glyco inh – increase of ERlucT glycosylation luciferase signal, primary screen, N-linked glycosylation inhibitor project, D54 ERlucT cells, luminescence, set 2; D54 ERlucT glycosylation luciferase reporter, 24 h; percent of 100 nM tunicamycin response; reporter increase, % at 12.5 µM; 360,000 tested, 0.23% active;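 active means mean luciferase reporter signal, scaled so untreated is 0 and the glycosylation-blocking control 100, at or above a set limit in every replicate; inconclusive means mean reaches the limit but not every replicate does; inactive means mean below the limit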;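 further: luciferase carries N-glycosylation sites so blocking glycosylation raises the light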
esBAF inh – Bmi1 luciferase reporter increase in mESCs, primary screen, esBAF inhibitor project, mouse ES cells, Bmi1 luciferase knock-in, single point. 350,000 tested, 2% active. 24 h; 100% = twice the neutral-well signal. reporter increase, % at 12.5 µM; in the data active means activation above about 40%; inconclusive means no clear call, values can overlap the other calls;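 further: a rise in the Bmi1 reporter signal indicates esBAF inhibition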
PvdQ inh – P. aeruginosa PvdQ acylase inhibitors, primary screen, biochemical, fluorescence, plate reader and imaging, single point. AID 488965, 2010. inhibition, % at 10 µM. purified PvdQ acylase. PvdQ acylase [Pseudomonas aeruginosa LESB58]. 340,000 tested, 0.063% active; in the data active means inhibition above about 30%, passing the limit was not always enough; inconclusive means no clear call, values can overlap the other calls
Wnt act – Wnt/beta-catenin pathway activators, primary screen, cell-based, plate reader, single point; activation, % at 9.35 µM; Wnt/beta-catenin reporter cell assay, activator; 300,000 tested, 1.2% active; in the data active means activation above about 30%, passing the limit was not always enough; inconclusive means no clear call, values can overlap the other calls
MITF act – activators of MITF-driven TRPM1 promoter reporter, primary screen, cell-based, SK-MEL-5, luciferase, single point; SK-MEL-5 TRPM1-promoter luciferase, 24 h; % of positive control, neutral wells = 0; activation, % at 12.5 µM; 300,000 tested, 0.75% active; AID 588334, 2011;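 active means mean activation of at least 80% with every replicate also reaching 80%; inconclusive means mean reaches 80% but some replicate falls short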
Vif imaging – HIV Vif self-association inhibitors, primary screen, imaging, HEK293T, single point; HEK293T cells, Vif self-association by quenched fluorescence, 24 h; inhibition, % at 7.49 µM; 340,000 tested, 0.35% active; in the data active means inhibition above about 50%, passing the limit was not always enough; inconclusive means no clear call, values can overlap the other calls; inactive means below about 31%
Each line names hits and unclear results; the compound was inactive in the other large screens. An excerpt weighted towards active compounds, which were near 2.9% of everything screened.

O=C(c1ccc2c(c1)OCO2)N1C[C@H]2[C@@H](c3ccccc31)[C@H](CO)N2Cc1cccnc1	none (no result: N-glyco inh, PvdQ inh, Wnt act, MITF act, Vif imaging)
C=CCOc1ccc(/C=C/C(C)=N\O)cc1	Wnt act 38 (no result: MITF act)
COCC(=O)Nc1ccc2c(c1)OC[C@H](C)N(Cc1cncnc1)C[C@@H](C)[C@H](OC)CN(C)C2=O	none (no result: N-glyco inh, PvdQ inh, Wnt act, MITF act, Vif imaging)
O=C(CCOc1ccccc1)Nc1ccccc1	none (no result: esBAF inh, Wnt act)
CC(/C=C/c1ccccc1)=N\Nc1ccccc1[N+](=O)[O-]	esBAF inh 44
COc1ccc(-c2nc(C(N)=O)c3[nH]c(=O)n(-c4cccc(Cl)c4)c3n2)cc1OC	N-glyco inh 36 (no result: Wnt act)
COC(=O)c1sc(-c2ccc(Cl)cc2)cc1NC(=O)CSCC(=O)O	Vif imaging 51 (no result: esBAF inh, MITF act)
CCCc1cc(C(=O)Nc2cccnc2)no1	Wnt act 41 (no result: MITF act)
COc1cccc(NC(=O)C[C@H]2CC[C@H]3[C@@H](COc4ccc(NC(=O)C5CCOCC5)cc4C(=O)N3C)O2)c1	none (no result: N-glyco inh, PvdQ inh, Wnt act, MITF act, Vif imaging)
C[C@@H]1CN([C@@H](C)CO)C(=O)Cc2cc(NS(=O)(=O)c3ccc(F)cc3)ccc2O[C@H]1CN(C)S(=O)(=O)c1ccc(Cl)cc1	none (no result: N-glyco inh, PvdQ inh, Wnt act, MITF act, Vif imaging)
CCN1CCCC1CNS(=O)(=O)c1ccc(F)c(Cl)c1 (stereo not given)	Vif imaging 50.7
O=C(Nc1ccccc1F)C(=O)Nc1cccc2ccccc12	esBAF inh 62.5 (no result: MITF act)
O=C(CCl)Nc1cccc(S(=O)(=O)NC2=NCCC2)c1	N-glyco inh 60.2 (no result: esBAF inh)
CN(Cc1nc2ccccc2n1C)S(=O)(=O)c1ccc(Cl)cc1	Vif imaging 50.4 (no result: Wnt act)
COc1ccc(SCC(=O)c2cc(C)c(OC(=S)N(C)C)c(C)c2)cc1	Wnt act 40.8
C[C@@H]1CCCCO[C@H](CN(C)C(=O)Nc2ccccc2)[C@H](C)CN([C@H](C)CO)C(=O)c2cc(NC(=O)NC3CCCCC3)ccc2O1	none (no result: N-glyco inh, PvdQ inh, Wnt act, MITF act, Vif imaging)
COc1ccc(NC(=O)N(C)C[C@@H]2Oc3c(NS(=O)(=O)c4ccccc4)cccc3C(=O)N([C@@H](C)CO)C[C@@H]2C)cc1	none (no result: N-glyco inh, PvdQ inh, Wnt act, MITF act, Vif imaging)
CC(C)C(=O)Nc1cccc(-c2nc3ccccc3o2)c1	esBAF inh 41 (no result: Wnt act, Vif imaging)
CCCc1nc2ccc(C)cn2c1Cc1cccc(Cl)c1	esBAF inh 45 (no result: PvdQ inh, MITF act, Vif imaging)
COc1ccc(-c2noc(CSc3ccccc3)n2)cc1OC	esBAF inh 52, MITF act inconclusive (no result: Vif imaging)
O=C(Nc1ccccc1)C1CC(=O)N(Cc2ccccc2)C1 (stereo not given)	none
CC(SCc1ccccc1)C(=O)Nc1ccccc1 (stereo not given)	Wnt act 37
CO[C@H]1CN(C)C(=O)c2cc(NC(=O)C3CCC3)ccc2OC[C@@H](C)N(Cc2ccccn2)C[C@H]1C	none (no result: N-glyco inh, PvdQ inh, Wnt act, MITF act, Vif imaging)
COc1ccc(NC(=O)N(C)C[C@@H]2OCCCC[C@H](C)Oc3ccc(NC(=O)c4ccncc4)cc3C(=O)N([C@@H](C)CO)C[C@H]2C)cc1	none (no result: N-glyco inh, PvdQ inh, Wnt act, MITF act, Vif imaging)
Cc1ccc2nc(-c3cccc(Br)c3)c(CC3CCCCC3)n2c1	esBAF inh 46 (no result: PvdQ inh, MITF act, Vif imaging)
O=C1N[C@@H](Cc2ccccc2)[C@@H](c2ccco2)O1	PvdQ inh 48.7
COc1ccc(/C=C/C(=O)Nc2cccc(S(=O)(=O)NC3=NCCCCC3)c2)cc1	none
CCCOc1ccc(C(=O)N2CCCc3ccccc32)cc1	none (no result: Wnt act, MITF act)
CCN1CCCC1CNS(=O)(=O)c1cccc(C(F)(F)F)c1 (stereo not given)	none (no result: esBAF inh)
COc1cccc(NC(=O)N(C)C[C@@H]2OCc3ccccc3-c3ccccc3C(=O)N([C@@H](C)CO)C[C@@H]2C)c1	none (no result: N-glyco inh, PvdQ inh, Wnt act, MITF act, Vif imaging)
O=c1c(-c2cnn(-c3ccccc3)c2)coc2cc(O)ccc12	esBAF inh 105 (no result: Wnt act)
COc1ccc(Cl)cc1C(=O)O/N=C(\N)c1ccncc1	none (no result: esBAF inh)
COCCNC(=O)c1cc2c(s1)-c1ccc(Cl)cc1SC2	Wnt act 43.2
CC(C)Cc1ccc(/C=C/C(=O)NC2CC2)cc1	esBAF inh 49, Wnt act 54
Cc1nn(-c2ccccn2)c2c1-c1nc(N)ncc1CC2	esBAF inh inconclusive, MITF act 110 (no result: Vif imaging)
Cc1noc(C)c1NC(=O)Nc1ccc2c(c1)CC(=O)N([C@H](C)CO)C[C@H](C)[C@@H](CN(C)Cc1ccc3c(c1)OCO3)O2	none (no result: N-glyco inh, PvdQ inh, Wnt act, MITF act, Vif imaging)
CO[C@@H]1CN(C)C(=O)c2cc(NC(=O)c3cccc(F)c3)ccc2OC[C@H](C)NC[C@@H]1C	none (no result: N-glyco inh, PvdQ inh, Wnt act, MITF act, Vif imaging)
O=C(Nc1ccc2c(c1)CCC2)Nc1ccc2c(c1)OCO2	esBAF inh 53, Wnt act 50
Nc1nc(-c2ccc(Oc3ccccc3)cc2)cs1	esBAF inh 68 (no result: MITF act)
Cc1cc(C(F)(F)F)n2nc(-c3cccs3)cc2n1	esBAF inh 64
O=C(C[C@@H]1C[C@H]2c3cc(NC(=O)Nc4ccccc4)ccc3O[C@H]2[C@H](CO)O1)NC1CCCC1	none (no result: N-glyco inh, PvdQ inh, Wnt act, MITF act, Vif imaging)
Cc1cc(Br)cc(Cl)c1OCC(=O)N1CCN(C(=O)c2ccco2)CC1	Wnt act 59
O=C(N/N=C/c1ccc(Cl)cc1Cl)c1cccc(F)c1	esBAF inh 63, Wnt act 38, MITF act 138
Cc1ccc(NC(=O)COc2ccc3c(c2)CCC3)nc1	Wnt act inconclusive, MITF act 94
Cc1cccc(-n2ncc3c(NCCCO)ncnc32)c1	Wnt act 40.0 (no result: Vif imaging)
O=C1OCCC1=COCCCCCOC=C1CCOC1=O	Vif imaging 71 (no result: PvdQ inh, MITF act)
Cc1cccc(S(=O)(=O)N2CCCCN3[C@H](CO)[C@H](c4ccc(C#C[C@H](C)O)cc4)[C@H]3C2)c1	none (no result: N-glyco inh, PvdQ inh, Wnt act, MITF act, Vif imaging)
CCOc1cc(-c2c(C#N)c(N)nc3c2CCCC3C)ccc1O (stereo not given)	none (no result: Wnt act)
CC(/C=N/NC(=O)c1cc(-c2ccc(C)s2)[nH]n1)=C\c1ccccc1	N-glyco inh 27 (no result: esBAF inh)
O=c1cc(COc2ncnc3ccccc23)nc2sccn12	none
O=C(NCc1cccs1)Nc1cccc(Cl)c1	esBAF inh 59 (no result: Wnt act, Vif imaging)
Cc1ccc(NC(=O)c2ccc(OC(=O)c3cc4ccccc4o3)cc2)cc1	esBAF inh 59.6, Wnt act 43.3 (no result: Vif imaging)
COc1ccc(CCN2CCCC(CN(C)C(=O)c3cc(C)oc3C)C2)cc1 (stereo not given)	esBAF inh 72, Wnt act inconclusive
COCc1ccc(C(=O)N(C)CC2CCCN(CCc3ccc(OC)cc3)C2)o1 (stereo not given)	esBAF inh 50
C[C@@H]1CCCCO[C@H](CN(C)C(=O)Nc2cccc3ccccc23)[C@@H](C)CN([C@@H](C)CO)C(=O)c2cc(NC(=O)CCC(F)(F)F)ccc2O1	none (no result: N-glyco inh, PvdQ inh, Wnt act, MITF act, Vif imaging)
C[C@H]1CN([C@@H](C)CO)C(=O)c2cc(N(C)C)ccc2O[C@@H]1CN(C)CC1CCCCC1	none (no result: N-glyco inh, PvdQ inh, Wnt act, MITF act, Vif imaging)
COC(=O)c1ccc(COC(=O)c2[nH]c(C)c(C(C)=O)c2C)o1	none (no result: MITF act)
CC(=O)NC[C@H]1[C@@H](c2ccc(-c3cccnc3)cc2)[C@H](CO)N1C(=O)C1CC1	none (no result: N-glyco inh, PvdQ inh, Wnt act, MITF act, Vif imaging)
COc1cccc(-c2ncc3ccccn23)c1	esBAF inh 52
